According to PubChem BioAssay (Tox21):
Records with an inconclusive call do not appear. Calls of active or inactive are those of the source. Unless noted, calls come from the whole dose curve; as a rule, active = well fitted curve in the direction sought with a large enough effect in the repeat runs; inconclusive = weak or mixed curves; inactive = no such curve, though single readings can be large; an effect the other way counts as inactive or inconclusive.

Legend:
[1] = qHTS assay to identify small molecule antagonists of the estrogen receptor alpha (ER-alpha) signaling pathway using the BG1 cell line in the presence of 0.1 nM 17-beta-estradiol - cell viability counter screen (AID 1259241); note: nearly all actives have a fitted effect of over 40% in size
How it was run: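 CellTiter-Fluor read (30 min, 37C) on ER-alpha/ERE-luc VM7Luc4E2 cells; 22 hr compound treatment; agonist 0.1 nM E2 final; same-well multiplex.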

[2] = qHTS assay to identify small molecule antagonists of the androgen receptor (AR) signaling pathway using the MDA cell line in the presence of 0.5 nM R1881 - cell viability counter screen (AID 1259242); note: nearly all actives have a fitted effect of over 45% in size
How it was run: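 MDA-kb2 cells (MMTV-luciferase, AR/GR responsive) were treated with compounds plus 0.5 nM R1881 (final) for 16 hr at 37C, 0% CO2. Viability was then read in the same wells as live-cell protease fluorescence (CellTiter-Fluor, 30 min).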

[3] = qHTS assay to identify small molecule HDAC inhibitors (AID 1259364); note: top concentration of the series differs between compounds; nearly all actives have a fitted effect of over 45% in size
How it was run: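 Wild-type HCT-116 cells, plated overnight at 37 C, exposed to compounds 2 hr at 37 C; luminogenic HDAC-Glo substrate then added 30 min at room temperature. Luminescence reports relative endogenous class I/II HDAC activity.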

[4] = qHTS assay to identify small molecule HDAC inhibitors - cell viability counter screen (AID 1259365); note: series mostly up to about 92 µM; nearly all actives have a fitted effect of over 50% in size
How it was run: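 To flag cytotoxic hits, 1,500 wild-type HCT-116 cells per well, plated the day before, receive test compounds for 2hr at 37 C before CellTiter-Glo reagent and a luminescence read.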

[5] = qHTS assay to identify small molecule agonists of the sonic hedgehog signaling (Shh) pathway (AID 1259368; calls by dose curve;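 note: NIH/3T3-derived 3T3Gli1-Luc cells carrying a stable Gli1-driven firefly luciferase reporter; series mostly up to about 92 µM; nearly all actives have a fitted effect of over 15% in size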)
How it was run: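 NIH/3T3-derived 3T3Gli1-Luc cells with stably integrated Gli1-driven firefly luciferase, 2,000 cells/well, compounds added after 4 hr. Incubated 24 hr at 37C, 5% CO2; luminescence read after 30 min with luciferase reagent at room temperature.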

[6] = qHTS assay to identify small molecule antagonists of the sonic hedgehog signaling (Shh) pathway (AID 1259369; calls by dose curve; note: nearly all actives have a fitted effect of over 45% in size; note: potency is the fitted concentration of half-maximal effect)
How it was run: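 NIH/3T3-derived Gli1-Luc reporter cells plated 4 h, dosed with compound, then stimulated with conditioned medium for 24 h at 37 C. Firefly luciferase luminescence read after 30 min with detection reagent at room temperature.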

[7] = qHTS assay to identify small molecule agonists of the androgen receptor (AR) signaling pathway in the presence of an antagonist - cell viability counter screen (AID 1259379); note: nearly all actives have a fitted effect of over 25% in size; note: potency is the fitted concentration of half-maximal effect
How it was run: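 MDA-kb2 cells (MMTV-luciferase, AR/GR), 3,000/well, 5 h attachment, then 3.0 µM nilutamide (final) and compounds at 15 concentrations. Viability by CellTiter-Fluor fluorescence after 16 h at 37 °C, 0% CO2, in the reporter wells.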

[8] = qHTS assay to identify small molecule antagonists of the estrogen receptor beta (ER-beta) signaling pathway - cell viability counter screen (AID 1259382);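 note: HEK293T cells carrying ER-beta-UAS-bla reporter stimulated with estradiol; series mostly up to about 92 µM; nearly all actives have a fitted effect of over 55% in size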
How it was run: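 ER-beta-UAS-bla HEK293T cells in 2% charcoal-stripped FBS medium, treated with compound plus 1 nM 17-beta-estradiol for 16 h at 37C. Viability read by CellTiter-Glo luminescence after 30 min at room temperature in the same wells.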

[9] = qHTS assay to identify small molecule agonists or antagonists of the thyroid stimulating hormone receptor (TSHR) signaling pathway - wild type cell line counter screen (AID 1259384; calls by dose curve)
How it was run: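 Counter screen in untransfected Hek293: compounds (15-point titration, triplicate) plus phosphodiesterase inhibitor Ro20-1724 added after 18 h plating; 30 min RT. Intracellular cAMP via competitive d2/cryptate immunoassay, 1 h incubation.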

[10] = target: Thyrotropin receptor (Homo sapiens) (UniProt P16473); assay: qHTS assay to identify small molecule antagonists of the thyroid stimulating hormone receptor (TSHR) signaling pathway (AID 1259385; calls by dose curve; note: nearly all actives have a fitted effect of over 20% in size; note: potency is the fitted concentration of half-maximal effect)
How it was run: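 Antagonist mode: compound-treated TSHR-expressing HEK293 cells were stimulated with 1.5 ng/mL TSH (final) in presence of Ro20-1724 for 30 min at RT. HTRF cAMP detection after 1 h; each compound tested at 15 concentrations, triplicate.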

[11] = target: Estrogen receptor (Homo sapiens) (UniProt P03372); assay: qHTS assay to identify small molecule antagonists of the estrogen receptor alpha (ER-alpha) signaling pathway using the BG1 cell line in the presence of 0.1 nM 17-beta-estradiol (AID 1259244); note: nearly all actives have a fitted effect of over 50% in size; note: potency is the fitted concentration of half-maximal effect
How it was run: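 VM7Luc4E2 cells (endogenous full-length ER-alpha, 4×ERE-luciferase), kept 5 days in phenol red-free, charcoal-stripped FBS medium; 4,000 cells/well. Compounds added with 0.1 nM (final) 17beta-estradiol, 22 hr at 37C; luminescence read with ONE-Glo after 30 min.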

[12] = qHTS assay to identify small molecule phospholipidosis (PLD) inducers (AID 1259344; active = well fitted curve in the direction sought with a large enough effect; an effect the other way counts as inactive or inconclusive)
How it was run: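 Phospholipidosis is scored by imaging LipidTOX-stained pits in HepG2 cells exposed to compound for 24 h at 37 C; pit counts and integrated intensities per well and per cell serve as outputs.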

[13] = qHTS assay to identify small molecule agonists of the sonic hedgehog signaling (Shh) pathway - cell viability counter screen (AID 1259366); note: nearly all actives have a fitted effect of over 50% in size; note: potency is the fitted concentration of half-maximal effect
How it was run: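 Fluorescence from CellTiter-Fluor reports live cells in this counter screen. NIH/3T3-derived Gli1-Luc reporter cells receive test compounds for 24hr at 37C; reagent goes in at 23hr.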

[14] = qHTS assay to identify small molecule antagonists of the sonic hedgehog signaling (Shh) pathway - cell viability counter screen (AID 1259367); note: nearly all actives have a fitted effect of over 55% in size; note: potency is the fitted concentration of half-maximal effect
How it was run: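 Cells: 3T3 Gli1-Luc, 2,000/well, 4 hr pre-incubation. Compounds in DMSO, then conditioned medium. Incubation 24 hr, 37C, 5% CO2. CellTiter-Fluor at 23 hr, 1 hr, fluorescence.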

[15] = target: Estrogen receptor beta (Homo sapiens) (UniProt Q92731); assay: qHTS assay to identify small molecule antagonists of the estrogen receptor beta (ER-beta) signaling pathway (AID 1259378; active = well fitted inhibition curve with a large enough effect in the signal ratio in the repeat runs, not every such curve was filed as active; the % refers to the signal ratio; note: potency is the fitted concentration of half-maximal effect)
How it was run: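 Antagonist mode: compounds added to beta-lactamase reporter HEK293T ER-beta-UAS cells stimulated with E2 (1nM final), 16 hr at 37C. LiveBLAzer B/G FRET substrate, 2 hours room temperature, fluorescence read-out.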

[16] = qHTS assay to identify small molecule agonists of the estrogen receptor beta (ER-beta) signaling pathway - cell viability counter screen (AID 1259380); note: nearly all actives have a fitted effect of over 30% in size; note: potency is the fitted concentration of half-maximal effect
How it was run: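 ER-beta-UAS-bla HEK293T cells in medium with 2% charcoal-stripped FBS, pre-incubated 6 hr, then treated 16 hr at 37C. Cytotoxicity read in the same wells by CellTiter-Glo luminescence after 30 min at room temperature.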

[17] = target: Estrogen receptor (Homo sapiens) (UniProt P03372); assay: qHTS assay to identify small molecule agonists of the estrogen receptor alpha (ER-alpha) signaling pathway in the presence of an antagonist (AID 1259383; calls by dose curve; note: top concentration of the series differs between compounds; nearly all actives have a fitted effect of over 15% in size)
How it was run: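 VM7Luc4E2 cells express endogenous full-length ER-alpha with an ERE-luciferase reporter and were hormone-deprived for 5 days. Compounds at 15 concentrations were added with 10.0nM ICI-182,780 for 22hr at 37C. Luminescence was read with ONE-Glo.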

[18] = target: Androgen receptor (Homo sapiens) (UniProt P10275); assay: qHTS assay to identify small molecule antagonists of the androgen receptor (AR) signaling pathway using the MDA cell line in the presence of 0.5 nM R1881 (AID 1259243); note: potency is the fitted concentration of half-maximal effect; nearly all actives have a fitted effect of over 50% in size
How it was run: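 MDA-kb2 cells (MMTV-luciferase, responsive to AR and GR) at 3,000/well, rested 5 h at 37C, 0% CO2, then given compounds plus 0.5 nM R1881 (final) for 16 hr. Luciferase read with ONE-Glo after 30 min at room temperature.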

[19] = target: Androgen receptor (Homo sapiens) (UniProt P10275); assay: qHTS assay to identify small molecule agonists of the androgen receptor (AR) signaling pathway in the presence of an antagonist (AID 1259381; calls by dose curve; note: nearly all actives have a fitted effect of over 15% in size)
How it was run: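 MDA-kb2 cells carrying MMTV-luciferase (AR/GR responsive), 3,000 cells/well, co-treated with 3.0 uM nilutamide final. Compounds at 15 concentrations, 16 hr at 37C without CO2. Luciferase luminescence read after 30 min with ONE-Glo.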

[20] = target: Estrogen receptor beta (Homo sapiens) (UniProt Q92731); assay: qHTS assay to identify small molecule agonists of the estrogen receptor beta (ER-beta) signaling pathway (AID 1259377; active = well fitted activation curve with a large enough effect in the signal ratio in the repeat runs, not every such curve was filed as active; the % refers to the signal ratio)
How it was run: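 Screening used GripTite ER-beta-UAS-bla cells held in 2% charcoal-stripped FBS medium. After overnight (16 hr) compound incubation at 37C, beta-lactamase activity was detected with a FRET substrate by fluorescence.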

Measured: Potency

Androgen receptor (Homo sapiens), sequence (P10275 whole entry, looked up): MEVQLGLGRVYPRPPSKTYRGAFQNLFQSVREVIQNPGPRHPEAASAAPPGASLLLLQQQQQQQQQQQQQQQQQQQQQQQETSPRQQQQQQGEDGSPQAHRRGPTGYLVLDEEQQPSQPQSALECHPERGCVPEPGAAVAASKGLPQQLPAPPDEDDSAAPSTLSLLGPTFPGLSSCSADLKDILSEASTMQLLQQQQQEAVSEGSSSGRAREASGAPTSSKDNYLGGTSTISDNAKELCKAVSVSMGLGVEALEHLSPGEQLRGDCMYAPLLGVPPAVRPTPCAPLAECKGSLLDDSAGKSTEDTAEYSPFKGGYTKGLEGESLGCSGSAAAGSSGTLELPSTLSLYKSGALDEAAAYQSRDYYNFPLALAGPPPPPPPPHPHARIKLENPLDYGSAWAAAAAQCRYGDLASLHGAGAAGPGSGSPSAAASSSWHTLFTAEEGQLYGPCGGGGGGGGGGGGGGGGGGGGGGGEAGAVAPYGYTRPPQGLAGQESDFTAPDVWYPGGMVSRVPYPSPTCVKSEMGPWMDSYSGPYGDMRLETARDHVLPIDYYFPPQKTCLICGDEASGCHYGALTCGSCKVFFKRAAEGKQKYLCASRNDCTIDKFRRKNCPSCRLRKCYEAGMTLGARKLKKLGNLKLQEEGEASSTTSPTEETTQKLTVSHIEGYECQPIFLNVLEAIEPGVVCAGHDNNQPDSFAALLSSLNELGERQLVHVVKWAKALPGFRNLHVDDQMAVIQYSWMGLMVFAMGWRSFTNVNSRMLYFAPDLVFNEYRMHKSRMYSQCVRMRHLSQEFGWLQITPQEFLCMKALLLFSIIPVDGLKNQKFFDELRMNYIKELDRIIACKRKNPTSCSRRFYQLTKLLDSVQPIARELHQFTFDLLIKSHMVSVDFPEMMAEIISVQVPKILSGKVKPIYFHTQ
Estrogen receptor beta (Homo sapiens), sequence (Q92731 whole entry, looked up): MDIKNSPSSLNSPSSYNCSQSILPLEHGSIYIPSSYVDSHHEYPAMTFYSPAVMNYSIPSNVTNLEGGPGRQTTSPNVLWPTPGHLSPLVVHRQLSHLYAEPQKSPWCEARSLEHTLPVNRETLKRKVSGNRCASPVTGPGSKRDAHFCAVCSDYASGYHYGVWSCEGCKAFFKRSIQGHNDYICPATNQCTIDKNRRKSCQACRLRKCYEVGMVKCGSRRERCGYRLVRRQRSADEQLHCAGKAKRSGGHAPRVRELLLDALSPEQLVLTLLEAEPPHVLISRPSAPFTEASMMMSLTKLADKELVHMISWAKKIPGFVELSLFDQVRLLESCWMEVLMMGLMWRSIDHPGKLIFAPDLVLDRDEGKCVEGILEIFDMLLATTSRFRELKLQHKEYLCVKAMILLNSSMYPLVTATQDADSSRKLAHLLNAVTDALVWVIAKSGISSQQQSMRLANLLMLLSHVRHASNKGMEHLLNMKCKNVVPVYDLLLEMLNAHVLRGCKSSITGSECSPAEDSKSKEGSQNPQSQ
Estrogen receptor (Homo sapiens), sequence (P03372 whole entry, looked up): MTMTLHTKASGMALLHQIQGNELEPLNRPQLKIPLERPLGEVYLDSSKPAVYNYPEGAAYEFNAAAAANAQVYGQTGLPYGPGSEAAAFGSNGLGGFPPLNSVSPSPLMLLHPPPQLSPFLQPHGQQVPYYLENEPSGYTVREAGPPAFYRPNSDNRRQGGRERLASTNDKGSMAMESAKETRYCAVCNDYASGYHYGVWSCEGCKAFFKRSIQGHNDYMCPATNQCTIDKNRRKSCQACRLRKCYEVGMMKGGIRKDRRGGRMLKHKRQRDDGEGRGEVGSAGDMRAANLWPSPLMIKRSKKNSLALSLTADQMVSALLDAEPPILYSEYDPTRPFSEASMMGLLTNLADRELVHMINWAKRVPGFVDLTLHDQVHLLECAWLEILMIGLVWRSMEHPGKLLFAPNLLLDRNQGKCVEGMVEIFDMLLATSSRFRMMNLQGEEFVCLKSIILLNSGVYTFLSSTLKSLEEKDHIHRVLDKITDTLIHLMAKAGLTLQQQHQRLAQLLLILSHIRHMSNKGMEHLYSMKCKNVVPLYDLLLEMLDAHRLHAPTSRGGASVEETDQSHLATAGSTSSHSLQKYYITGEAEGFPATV
Thyrotropin receptor (Homo sapiens), sequence (P16473 whole entry, looked up): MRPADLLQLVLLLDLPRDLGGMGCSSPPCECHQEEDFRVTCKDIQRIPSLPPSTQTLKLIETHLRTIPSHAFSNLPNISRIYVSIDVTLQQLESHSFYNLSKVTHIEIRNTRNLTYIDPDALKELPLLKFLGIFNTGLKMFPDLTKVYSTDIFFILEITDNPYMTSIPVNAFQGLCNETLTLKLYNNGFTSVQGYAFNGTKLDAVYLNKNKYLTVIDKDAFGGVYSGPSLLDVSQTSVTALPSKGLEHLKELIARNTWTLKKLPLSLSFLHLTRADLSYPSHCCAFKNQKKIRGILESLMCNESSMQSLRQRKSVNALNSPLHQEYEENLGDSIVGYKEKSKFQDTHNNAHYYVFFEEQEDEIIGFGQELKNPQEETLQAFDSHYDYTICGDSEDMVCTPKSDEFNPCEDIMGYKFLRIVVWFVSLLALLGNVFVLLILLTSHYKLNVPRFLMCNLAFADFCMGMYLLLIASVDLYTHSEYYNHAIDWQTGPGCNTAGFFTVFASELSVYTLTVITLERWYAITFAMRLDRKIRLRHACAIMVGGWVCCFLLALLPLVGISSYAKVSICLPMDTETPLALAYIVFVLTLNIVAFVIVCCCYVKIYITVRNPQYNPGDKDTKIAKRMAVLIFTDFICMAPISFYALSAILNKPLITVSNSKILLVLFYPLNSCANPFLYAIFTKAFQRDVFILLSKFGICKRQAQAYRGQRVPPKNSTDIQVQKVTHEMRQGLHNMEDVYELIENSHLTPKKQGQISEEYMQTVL

CC(=O)c1ccc2c(c1)[C@H](NC(=O)c1ccc(F)cc1)[C@@H](O)C(C)(C)O2
inactive: [1] | [2] | [3] | [4] | [5] | [6] | [7] | [8] | [9] | [10]

C=Cc1c(C)c2cc3[nH]c(cc4nc(cc5nc(cc1[nH]2)C(C)=C5CCC(=O)O)C(CCC(=O)O)=C4C)c(C)c3C=C
active: [13] 13.3 µM | [14] 23.7 µM | [7] 21.1 µM
not listed: [1] | [2] | [6] | [18] | [19] | [20]
inactive: all other assays above

CCCCc1cc2ccccc2c(OCCN(C)C)n1
inactive: [1] | [2] | [3] | [4] | [13] | [14] | [5] | [7] | [9] | [10]

Cc1cc(O)ccc1N
inactive: [4] | [5] | [19] | [17] | [9]
active: [18] 43.5 µM | [11] 15.4 µM | [13] 27.4 µM | [14] 48.8 µM | [6] 17.3 µM | [16] 48.8 µM

Oc1ccc(Cc2ccccc2)cc1
inactive: [1] | [2] | [3] | [4] | [5] | [7] | [8] | [9] | [10]

O=C(O)/C=C/c1cnc[nH]1
not listed: [5] | [7] | [11] | [12] | [17] | [18] | [19]
inactive: all other assays above

CC(C)(C)c1cc(CO)cc(C(C)(C)C)c1O
not listed: [6] | [11] | [12] | [14] | [15] | [16] | [18] | [19]
inactive: all other assays above

c1ccc(OCc2ccc(CCCN3CCOCC3)cc2)cc1
active: [18] 29.8 µM | [7] 29.8 µM
not listed: [1] | [3] | [6] | [11] | [20]
inactive: all other assays above

C=CC(=O)OCCOC(=O)CCC(=O)O
inactive: [1] | [2] | [3] | [4] | [13] | [7] | [16] | [8] | [9] | [10]
active: [6] 61.1 µM

COCCO
inactive: [1] | [2] | [3] | [4] | [13] | [14] | [6] | [7] | [16] | [8] | [17]

COC(Cc1ccccc1)OC
not listed: [3] | [11] | [12] | [15] | [18] | [19] | [20]
inactive: all other assays above

CCCCCCCCCCCCC(=O)O
active: [6] 2.74 µM | [16] 54.6 µM
inactive: [1] | [2] | [4] | [13] | [7] | [17] | [9] | [10]

CC(=O)OC/C=C/c1ccccc1
not listed: [5] | [7] | [9] | [11] | [12] | [17] | [18] | [19]
inactive: all other assays above

CCCCCCCCCCCCCCCC(=O)OC/C=C(C)/C=C/C=C(C)/C=C/C1=C(C)CCCC1(C)C
inactive: [1] | [2] | [4] | [13] | [14] | [5] | [7] | [16] | [8] | [9] | [10]

Cn1c(N)nc2nc[nH]c2c1=O
active: [10] 48 µM
not listed: [3] | [7] | [9] | [11] | [12] | [17] | [18] | [19]
inactive: all other assays above

O=[N+]([O-])c1cc[n+]([O-])cc1
inactive: [2] | [3] | [4] | [5] | [7] | [19] | [17] | [9]
active: [18] 54.5 µM | [14] 61.1 µM | [6] 30.6 µM | [15] 43.3 µM | [16] 27.3 µM

CCOC(=O)[C@H](CCc1ccccc1)N[C@H]1CCc2ccccc2N(CC(=O)O)C1=O
active: [16] 11.9 µM | [10] 29.8 µM
inactive: [1] | [3] | [4] | [13] | [5] | [6] | [7]

CCCCCCCCCCCCCCC1CO1 (stereo unspecified)
not listed: [3] | [11] | [12] | [18] | [19]
inactive: all other assays above
